Test results published in PubChem BioAssay AID1347165 (National Center for Advancing Translational Sciences (NCATS), 2019).
Out of some 220,000 compounds screened, about 5,700 (2.6%) were called active. Where a call stands in place of a potency, no number is given. Roughly 18% stayed inconclusive and do not appear here. The call rests on the fitted dose curve; in most records, active means well fitted inhibition curve with a large enough effect; inconclusive means small, poorly fitted or top-dose-only effect; inactive means no such curve, though single readings can be large or run the other way. The sample as a whole holds a higher share of actives than the screen did.

target: Lysine-specific demethylase 5B (Homo sapiens) (UniProt Q9UGL1); experiment: Primary screen for KDM5B Histone Demethylases FDH-coupled qHTS; details: FDH-coupled NADH fluorescence (FDH is formaldehyde dehydrogenase); series mostly up to 57.7 µM; further: nearly all actives have a fitted effect of over 70% in size
How it was run: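 Coupled FDH/NAD⁺ fluorescence readout. KDM5BΔAP 200 nM final; compound titration, 10 min RT preincubation; substrate mix 12.5 µM H3K4me3, 25 µM 2-OG, 50 µM Fe(II), 100 µM ascorbate, 0.25 mM NAD⁺, 0.25 U/mL FDH; ΔRFU over 30 min.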
Potency means the concentration at half of the fitted maximal effect.

Chain of Lysine-specific demethylase 5B (Homo sapiens) (Q9UGL1 whole entry, looked up): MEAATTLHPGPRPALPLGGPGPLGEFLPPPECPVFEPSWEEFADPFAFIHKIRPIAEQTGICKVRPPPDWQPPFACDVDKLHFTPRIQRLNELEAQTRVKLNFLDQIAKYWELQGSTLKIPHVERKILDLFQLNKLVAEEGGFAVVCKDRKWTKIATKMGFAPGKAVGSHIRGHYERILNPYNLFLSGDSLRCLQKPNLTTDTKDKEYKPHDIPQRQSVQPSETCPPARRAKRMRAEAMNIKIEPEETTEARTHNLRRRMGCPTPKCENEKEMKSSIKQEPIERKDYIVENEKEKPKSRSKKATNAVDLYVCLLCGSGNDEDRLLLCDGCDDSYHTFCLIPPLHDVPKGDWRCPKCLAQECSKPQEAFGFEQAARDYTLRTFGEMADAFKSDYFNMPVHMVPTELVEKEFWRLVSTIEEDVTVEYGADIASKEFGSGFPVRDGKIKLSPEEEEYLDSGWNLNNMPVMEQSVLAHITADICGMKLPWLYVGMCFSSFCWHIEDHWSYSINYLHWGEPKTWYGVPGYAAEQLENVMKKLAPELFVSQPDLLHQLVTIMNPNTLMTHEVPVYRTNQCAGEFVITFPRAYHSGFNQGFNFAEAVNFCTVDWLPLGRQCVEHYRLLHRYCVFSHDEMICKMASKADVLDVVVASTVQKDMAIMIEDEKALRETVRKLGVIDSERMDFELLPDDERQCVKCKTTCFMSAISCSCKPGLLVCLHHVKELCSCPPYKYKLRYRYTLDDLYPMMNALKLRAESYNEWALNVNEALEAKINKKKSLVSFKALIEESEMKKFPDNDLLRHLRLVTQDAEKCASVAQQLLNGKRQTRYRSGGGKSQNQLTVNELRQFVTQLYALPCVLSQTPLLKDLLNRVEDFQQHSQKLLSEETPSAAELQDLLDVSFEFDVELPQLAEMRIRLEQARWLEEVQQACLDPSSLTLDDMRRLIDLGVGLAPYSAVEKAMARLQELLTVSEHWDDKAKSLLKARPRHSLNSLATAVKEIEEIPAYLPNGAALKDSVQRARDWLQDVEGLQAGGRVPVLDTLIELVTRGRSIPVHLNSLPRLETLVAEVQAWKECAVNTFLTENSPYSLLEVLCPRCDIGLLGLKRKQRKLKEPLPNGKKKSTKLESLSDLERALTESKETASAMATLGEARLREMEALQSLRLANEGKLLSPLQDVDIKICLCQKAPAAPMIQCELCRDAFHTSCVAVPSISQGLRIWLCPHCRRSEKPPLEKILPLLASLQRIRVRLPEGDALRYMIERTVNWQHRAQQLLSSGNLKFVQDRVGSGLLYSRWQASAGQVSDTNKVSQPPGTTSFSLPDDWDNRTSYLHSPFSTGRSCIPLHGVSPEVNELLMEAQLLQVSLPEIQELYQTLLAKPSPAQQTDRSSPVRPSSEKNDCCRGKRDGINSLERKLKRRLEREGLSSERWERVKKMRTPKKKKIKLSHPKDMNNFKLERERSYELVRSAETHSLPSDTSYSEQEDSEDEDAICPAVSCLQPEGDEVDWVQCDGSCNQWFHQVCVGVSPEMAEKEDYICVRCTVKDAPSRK

Structure (SMILES)	Potency
CCOc1cccc(CC(=O)N2CCc3c([nH]c4ccccc34)C2c2ccc(F)cc2)c1OCC (centres undefined)	inactive
O=C(CCn1cncn1)N1CCc2[nH]nc(-c3cccc4ccccc34)c2C1	inactive
CCC(=O)c1ccc(OC(=O)c2cc3ccccc3oc2=O)cc1	inactive
Cc1cnc(CCNC(=O)Nc2ccccc2F)n1C1CCC1	inactive
O=C(NCc1cccnc1)c1cnc2ccccc2n1	inactive
O=C(NCc1ccc(F)cc1)c1nc(-c2ccccc2)c2ccccn12	28.2 µM (active)
COCCOc1ccc(-c2noc([C@@H]3CCCN3Cc3cccnc3)n2)cn1	inactive
COc1cccc(C(=O)Nc2ccc3c(c2)CN(Cc2ccc(OC)cc2OC)C(=O)CO3)c1	inactive
O=C(NC1CCCCC1)c1cc(C2CC2)on1	inactive
COc1ccccc1CN1CCC(N2CCN(c3ccccc3OC)CC2)CC1	inactive
CC(C)(C)C(=O)Cn1ccn2nc3c(c2c1=O)CCCC3	inactive
COc1ccc(-n2c3c(cc(-c4ncnn4-c4ccc(C)cc4C)c2=O)C(=O)CC(C)(C)C3)cc1	inactive
CN(C)c1cccc(Nc2cc3c(cn2)NCCN(Cc2ccccc2)C3)c1	25.1 µM (active)
Cc1noc(-c2cccn3c(CNC(=O)CCc4ccccc4)nnc23)n1	22.4 µM (active)
CC(=O)Nc1ccc(C2(C(=O)NCCCN3CCOCC3)CCCCC2)cc1	inactive
CCc1nonc1NC(=O)COc1ccc(C)c(C)c1	inactive
COc1cc(C(=O)N2CCC(c3ccncc3)CC2)cc(OC)c1OC	inactive
Cc1nn(C)cc1CNC(=O)c1cc2nc(-c3ccc(Cl)s3)cc(C(F)(F)F)n2n1	inactive
Cc1ccccc1OCc1nnc(SCC(=O)c2ccc(Cl)cc2)n1C	inactive
CCCNC(=O)N1CC(Oc2ccc(-c3nc(C)no3)cc2)C1	inactive
Cc1cccnc1NC(=O)C1c2ccccc2C(=O)N(C2CCCC2)C12CCCC2 (centres undefined)	15.8 µM (active)
O=[N+]([O-])c1ccc(/C=N/OCc2cc(F)cc3cccnc23)cc1	inactive
CC(=O)Nc1cc(C(=O)NCc2ccc(F)cc2)ccc1Sc1ccc(F)cc1	inactive
Cc1noc(C)c1CC(=O)N1CCC(c2n[nH]c(=O)n2Cc2ccc(F)cc2)CC1	inactive
CCc1cc(CC)n(-c2nc3c(c(=O)n(C)c(=O)n3C)n2C)n1	inactive

Structure (SMILES)	Potency
O=C(C1CCCC1)N1Cc2ccccc2CC2(CCCCN2CC2CCNCC2)C1 (centres undefined)	inactive
Cc1c(C(=O)NCCN(C)C)oc2ccc(S(=O)(=O)N3CCCC3)cc12	inactive
Cn1nc(CC(=O)Nc2cccc(Cl)c2)c2ccccc2c1=O	inactive
CC(=O)N1CCC(Cc2ccc(C(=O)NC3CC3)cc2)CC1	inactive
O=C(O)c1ccc(C(=O)C2CCCCC2C(=O)O)cc1 (centres undefined)	inactive
O=C(Cc1cccc(Cl)c1)N1CCC2(CC1)CN[S+](=O)([O-])c1cccnc1O2	79.4 µM (active)
N#C/C(=C/c1cccnc1)C(=O)NCCc1ccccc1	inactive
O=C(Nc1ccccc1C(F)(F)F)N1CCC(N2CCN(Cc3ccccn3)C(=O)C2=O)CC1	inactive
Cc1ccc(NC(=O)c2ccccc2SCC(=O)NC2CC2)c(C)c1	inactive
Cc1[nH]c2ccccc2c1C(=O)COc1ccc(C(N)=O)cc1	inactive
CC(C)NC(=O)CN(C)CC(O)COc1ccc(Cl)cc1 (centres undefined)	inactive
COC(=O)COc1cccn2c(=O)c(-c3cc(C)n(-c4ccc(C)cc4C)n3)c(C)nc12	28.2 µM (active)
Cc1ccc(CN2CCC(Oc3cnc4c(ccn4CCN[S+](C)(=O)[O-])c3)CC2)c(F)c1	31.6 µM (active)
Cc1ccc(NC(=O)c2cn3c4c(ccc(Cl)c4c2=O)OC(C)C3)cc1C (centres undefined)	inactive
CSc1ccccc1NC(=O)c1ccc(C)c(C)c1	inactive
CC(C)CC(=O)N1CCN(c2nnc3ccccn23)CC1	28.2 µM (active)
COc1ccc(-c2ccnc3nc(CC(C)C)nn23)c(F)c1	28.2 µM (active)
N#Cc1ccc(OCC(O)CNCCC2=CCCCC2)cc1 (centres undefined)	inactive
Cc1ccc(C)c(N2CCN(C(=O)Cn3nc(C)c4sc5ccccc5c4c3=O)CC2)c1	inactive
N#Cc1cccc(CN2C[C@H](O)C[C@H]2c2nc(-c3ccccn3)no2)c1	inactive
COc1cccc(NC(=O)COc2cc(C)cc3oc(=O)cc(C)c23)c1	inactive
CCNC(=O)c1noc(-c2ccc[nH]c2=O)n1	inactive
CCOc1c(OC)cccc1-c1nc2ccc(-c3ccc(OC)c(OC)c3OC)cc2o1	12.6 µM (active)
O=C(NC1CCCN(c2cc(-c3ccc(F)cc3)[nH]n2)C1)c1ccc(Br)cc1 (centres undefined)	inactive
Cc1ccc(OCc2nc3ccc(F)cc3[nH]2)cc1	inactive

Structure (SMILES)	Potency
COc1ccc2nc(SCC(=O)Nc3ncccn3)[nH]c2c1	inactive
CC(=O)Nc1ccc(SC2CCCCCC2=O)cc1 (centres undefined)	inactive
COc1ccccc1C1=NS(=O)(=O)N(C)C(C(=O)N2CCN(Cc3ccccc3)CC2)=C1	inactive
CCOc1cc(C)c(Cl)cc1S(=O)(=O)N1CCCCC1C (centres undefined)	inactive
CCOc1cc(C2CC(=O)NC(SCC(=O)OC)=C2C#N)ccc1O (centres undefined)	inactive
COc1ccc2cc(-c3[nH]ncc3CN3CCN(c4cccc(C)n4)CC3)ccc2c1	28.2 µM (active)
Cn1cc(-c2ccccc2)cc1C(=O)NCc1ccc(N2CCOCC2)cc1	inactive
Cc1cc(C)c(-c2nc3ncccc3[nH]2)[nH]1	35.5 µM (active)
COC(=O)[C@@H]1Cc2c([nH]c3ccccc23)[C@H]2C[C@@H](NCCN3CCOCC3)C[C@@H](c3ccccc3F)N21	17.8 µM (active)
NCc1ccccc1-c1cccc(C(F)(F)F)c1	inactive
CCN(CC)c1ccc(C(=S)N(C)C)cc1	inactive
Cc1ccc(C(=O)N2C[C@@H](COc3ccccc3)[C@H](C(N)=O)C2)cc1	inactive
COc1cccc(/C=C2\C=C(c3ccc(C)cc3)OC2=O)c1OC(C)=O	inactive
O=C(O)C(c1c[nH]c2ccc(Cl)cc12)N1CCCN(c2ccc(C(F)(F)F)cn2)CC1 (centres undefined)	inactive
Cc1cccc(C)c1NC(=O)CSc1nc(C)c(C)o1	inactive
c1cncc(CNc2cc(-c3cnc4ccccc4n3)c3cc[nH]c3n2)c1	inactive
O=C(NC1(c2ccc(Cl)cc2)CCC1)c1cc(Cl)c[nH]1	inactive
Cc1ccc(CNC(=O)[C@H](C)NC(=O)[C@@H]2Cc3ccccc3CN2)cc1	inactive
Cc1c(-c2ccc(F)cc2)[nH]c2ccc(CNC(=O)c3ccc(CO)o3)cc12	22.4 µM (active)
O=C(c1ccoc1)N1CCC(Oc2ncccc2C(=O)N2CCOCC2)C1 (centres undefined)	inactive
O=C(NC1CCN(c2cc(-c3ccc(F)cc3)[nH]n2)C1)c1ccc2c(c1)OCO2 (centres undefined)	inactive
COc1cccc(CN2Cc3nc(Nc4cccc(F)c4)ccc3OCC2=O)c1	28.2 µM (active)
CNCCCNC(=O)C(=O)Nc1cccc2[nH]ccc12	inactive
O=C(Nc1ccccc1)O[C@@H]1CO[C@H]2[C@@H]1OC[C@@H]2NS(=O)(=O)c1cccc2cccnc12	inactive
Cc1nc2sc3c(c2c2nc(-c4ccc(O)cc4)nn12)CC(C)(C)OC3	inactive

Structure (SMILES)	Potency
COc1nc2nc(CCc3ccccc3)n(C)c2cc1-c1cncnc1	inactive
CN1CCC(N2CC[C@H](c3nc4ccccc4s3)C2)CC1	28.2 µM (active)
COc1cccc(Cn2c(SCc3ccc(C(=O)N4CCCCC4)cc3)nc3ccncc32)c1	inactive
COc1ccc(C)cc1CN1CCN(C(=O)Nc2cccc(C)c2)CC1	inactive
O=C(Nc1ccc(F)cc1F)c1ccc2c(c1)n(Cc1cccc(F)c1)c(=O)c1ccnn12	inactive
COc1ccc(C2=NOC(C(=O)Nc3cc(C)nn3-c3ccccc3)C2)cc1 (centres undefined)	inactive
FC(F)(F)c1cccc(-c2cc(C3=CCOCC3)c3cncn3c2)c1	35.5 µM (active)
O=C1NCCN(Cc2ccccc2)C1CC(=O)N1CCN(c2ccccc2)CC1 (centres undefined)	20 µM (active)
COc1ncccc1Nc1ncc(-c2ccccc2)c2c1OCC2	inactive
COc1ccccc1C(=O)N1CCC2(CCC(=O)N(Cc3ccccc3)CC2)CC1	inactive
CCCCn1cnc2c1c(=O)n(CC(=O)Nc1ccccc1C)c(=O)n2CCCC	inactive
COc1ccccc1CC(=O)N1CCc2c(nc3cc(-c4ccccc4Cl)[nH]n3c2=O)C1	inactive
Cc1cc(C)cc(C(=O)NCCC(=O)N2CCCC2)c1	inactive
O=C(CN1CCN(Cc2ccc(Cl)cc2)C1=O)NCc1ccc(F)cc1	inactive
Cc1cnc(C(=O)N(C)Cc2ccc(Cl)s2)cn1	inactive
Cc1cccnc1C(=O)N[C@@H]1CN(c2ncccn2)C[C@H]1CO	20 µM (active)
O=c1oc2ccccc2cc1-c1nc(-c2ccc(F)cc2)no1	inactive
O=C(c1nc(-c2cccnc2)c2cnccn12)N1CCN(c2ncccn2)CC1	inactive
Cc1ccc(Cc2nn3c(SCC(=O)Nc4ccccc4C(F)(F)F)nnc3[nH]c2=O)cc1	inactive
O=C(Nc1ccc(C(=O)N2CCOCC2)cc1)Nc1cccc(C(F)(F)F)c1	inactive
CCOc1ccc(/C=C2/Cc3c(O)cccc3C2=O)cc1	inactive
O=c1cc(-c2cccnc2)oc2c(-c3cccc(CO)c3)nccc12	35.5 µM (active)
Cc1c(-c2ccccc2)nc2ccccc2c1C(=O)OCC(N)=O	inactive
COc1nccnc1NC1CCN(C(=O)CCc2c(C)noc2C)CC1	31.6 µM (active)
